# Experimental data reported in the supplement of paper PMC12669797.
# Several values for one entry are separate records, joined by “and”; a condition that tells them apart may be missing. Equal values may be shown once. ± gives the standard deviation of the averaged measurements.
# Experiments:
# [1] = test system: ES2; test: cell viability relative to DMSO control (MTS) (fraction of DMSO control); higher = more viable cells / less growth inhibition; details: 10 µM; 48 h
# How it was run: (§1)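 Viability values are fractions of the vehicle-treated control. They come from an MTS assay run per the manufacturer's instructions on TOV-21G and ES2 clear cell carcinoma cells, seeded at 5000 cells per well in 96-well plates. Each compound of a 367-member […] library was added at 10 µM final after 24 h of growth, and the readout was taken after a further 48 h.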
# [2] = test system: TOV-21G; test: as above; details: 10 µM; 48 h
# How it was run: as §1
Compound,cell viability [1],cell viability [2]
Cc1cccc(-c2nn3c(c2-c2ccnc4ccc(C(N)=O)cc24)CCC3)n1,0.988,1.02
O=c1cc(-c2ccccc2)oc2cc(O)c(O)c(O)c12 [Baicalein],0.916,0.821
CNC(=O)c1ccc(N2C(=S)N(c3ccc(C#N)c(C(F)(F)F)c3)C(=O)C2(C)C)cc1F,1.14,1.18
CC(C)[C@H](CO)Nc1nc(Nc2cccc(Cl)c2)c2ncn(C(C)C)c2n1 [Purvalanol A],0.815,0.652
COc1cccc(-c2cc(=O)c3ccccc3o2)c1N,0.798 and 0.451,0.852 and 0.84
CC(C)c1cc(/C=C(\C#N)C(=O)NCCCc2ccccc2)cc(C(C)C)c1O,1.3 ± 0.21,0.938 ± 0.063
Nc1nc(Nc2ccc(S(N)(=O)=O)cc2)nn1C(=S)Nc1c(F)cccc1F [Cdk1/2 inhibitor III],0.687,0.665
COc1cc(/C=C(\C#N)C(N)=O)cc(CSc2nc3ccccc3s2)c1O,0.978 ± 0.072,1.067 ± 0.0093
C1=Cc2nc1cc1nc(c(-c3ccccc3)c3ccc(cc4ccc([nH]4)c2-c2ccccc2)[nH]3)C=C1,0.908,1.19
O=S(=O)(c1cccc2cnccc12)N1CCCNCC1,0.979,1.04
Cc1ccc(NC(=O)c2cccc(N(C)C)c2)cc1NC(=O)c1ccc(O)cc1,0.951,0.888
O=C(Nc1cccc(Nc2nccc(Nc3cccc(C(F)(F)F)c3)n2)c1)C1CC1 [Aurora kinase inhibitor III],0.94,0.573
O=C(Nc1ccc([N+](=O)[O-])cc1O)Nc1ccccc1Br,0.469,0.605
